Experimental data as given in PubChem BioAssay (NCI).
“And” between values parts separate entries of the source, which are not always exact repeats. Equal values may be shown once. The panel holds about 83,000 compounds, 20% with a hit somewhere; the sample as a whole holds those more often.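 The test compound was applied at a single concentration to cells in 96-well plates for 48 hours, and percent growth was recorded.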 The source made the active and inactive calls. The calls were made as follows: active = growth percent below 10; inactive = the rest.

Assays:
Assay in all cases: NCI-60 one-dose screen, 48 h (100 = growth as untreated, 0 = no growth, -100 = all killed)
Conditions in all cases: 10 µM unless noted
NCI-H23 lung = tested on: NCI-H23 lung
NCI-H226 lung = tested on: NCI-H226 lung
NCI-H322M lung = tested on: NCI-H322M lung
HOP-62 NSCLC = tested on: HOP-62 NSCLC
NCI-H460 lung = tested on: NCI-H460 lung
HOP-92 NSCLC = tested on: HOP-92 NSCLC
NCI-H522 lung = tested on: NCI-H522 lung
A549/ATCC NSCLC = tested on: A549/ATCC NSCLC
786-0 renal = tested on: 786-0 renal
COLO 205 colon = tested on: COLO 205 colon
DU-145 prostate = tested on: DU-145 prostate
K-562 leukemia = tested on: K-562 leukemia
MALME-3M melanoma = tested on: MALME-3M melanoma
MDA-MB-231 breast = tested on: MDA-MB-231 breast
RXF 393 renal = tested on: RXF 393 renal
SF-268 CNS = tested on: SF-268 CNS
SF-295 CNS = tested on: SF-295 CNS
SF-539 CNS = tested on: SF-539 CNS
UACC-257 melanoma = tested on: UACC-257 melanoma
M14 melanoma = tested on: M14 melanoma

| Structure (SMILES) | growth (NCI-H23 lung) | growth (NCI-H226 lung) | growth (NCI-H322M lung) | growth (HOP-62 NSCLC) | growth (NCI-H460 lung) | growth (HOP-92 NSCLC) | growth (NCI-H522 lung) | growth (A549/ATCC NSCLC) | growth (786-0 renal) | growth (COLO 205 colon) | growth (DU-145 prostate) | growth (K-562 leukemia) | growth (MALME-3M melanoma) | growth (MDA-MB-231 breast) | growth (RXF 393 renal) | growth (SF-268 CNS) | growth (SF-295 CNS) | growth (SF-539 CNS) | growth (UACC-257 melanoma) | growth (M14 melanoma) |
| --- | --- | --- | --- | --- | --- | --- | --- | --- | --- | --- | --- | --- | --- | --- | --- | --- | --- | --- | --- | --- |
| COC(=O)[C@H]1Cc2c([nH]c3ccccc23)[C@@H](c2cccs2)N1 | 104% (inactive) | 98.3% (inactive) | 100% (inactive) | 102% (inactive) | 105% (inactive) | 105% (inactive) | 78.9% (inactive) | 103% (inactive) | 91.4% (inactive) | 131% (inactive) | 106% (inactive) | 104% (inactive) | 97.6% (inactive) | 95.1% (inactive) | 107% (inactive) | 98.9% (inactive) | 100% (inactive) | 93.1% (inactive) | 105% (inactive) | 107% (inactive) |
| COc1ccc2c(c1)CCNC21C(=O)Nc2c(Br)cc(Br)cc21 (stereo not given) | 98.4% (inactive) | 101% (inactive) | 90.3% (inactive) | 86.1% (inactive) | 101% (inactive) | 93.2% (inactive) | 91.6% (inactive) | 99.2% (inactive) | 94.8% (inactive) | 112% (inactive) | 110% (inactive) | 98.8% (inactive) | 88.3% (inactive) | 74.7% (inactive) | 133% (inactive) | 100% (inactive) | 103% (inactive) | 94% (inactive) | 100% (inactive) | 97.7% (inactive) |
| Cc1nc2sc(C(=O)Nc3cccc(Cl)c3C)c(N)c2cc1C(O)c1ccccc1 (stereo not given) | 19.8% (inactive) | 43.5% (inactive) | 49.8% (inactive) | 33.6% (inactive) | 3.15% (active) | 30% (inactive) | 4.83% (active) | 16.2% (inactive) | 16.5% (inactive) | -0.762% (active) | 10.7% (inactive) | 6.05% (active) | 50.2% (inactive) | 15.3% (inactive) | 46.2% (inactive) | 24% (inactive) | 26.9% (inactive) | 0.0688% (active) | 57% (inactive) | 7.42% (active) |
| N#CC(Cc1cccc2ccccc12)c1cc2ccccc2[nH]1 (stereo not given) | 85% (inactive) | 83.1% (inactive) | 84.8% (inactive) | 78.4% (inactive) | 99.8% (inactive) | 55.6% (inactive) | 75.5% (inactive) | 89.5% (inactive) | 95.3% (inactive) | 105% (inactive) | 103% (inactive) | 86.6% (inactive) | 81.9% (inactive) | 81.4% (inactive) | 87.8% (inactive) | 89.3% (inactive) | 95.9% (inactive) | 102% (inactive) | 93.9% (inactive) | 82.6% (inactive) |
| O=C([C@H]1C[C@H]1c1ccc(S(F)(F)(F)(F)F)cc1)N1CCN(c2cc(Cl)ccc2C(F)(F)F)CC1 | 91.2% (inactive) | 75.7% (inactive) | 90.1% (inactive) | 102% (inactive) | 95.6% (inactive) | 88.3% (inactive) | 70.7% (inactive) | 81.5% (inactive) | 89.3% (inactive) | 101% (inactive) | 104% (inactive) | 74.2% (inactive) | 89.7% (inactive) | 97.2% (inactive) | 91.8% (inactive) | 90.2% (inactive) | 92.6% (inactive) | 107% (inactive) | 94.9% (inactive) | 90.7% (inactive) |
| COc1ccccc1/C=C1\COc2ccc(O)c(O)c2C1=O | 40.8% (inactive) | 76% (inactive) | 46.2% (inactive) | 17.3% (inactive) | 24.6% (inactive) | 29.6% (inactive) | -42.3% (active) | 50.6% (inactive) | 2.1% (active) | 77.9% (inactive) | 5.75% (active) | 2.89% (active) | 6.18% (active) | 17.4% (inactive) | 36.6% (inactive) | 32% (inactive) | 90.8% (inactive) | -23.5% (active) | 33.6% (inactive) | 29% (inactive) |
| CC[C@@H]1NC(=O)[C@H]([C@H](O)[C@H](C)C/C=C/c2ccc(CN3C(=O)C(C)=C(C)C3=O)cc2)N(C)C(=O)[C@H](C(C)C)N(C)C(=O)[C@H](CC(C)C)N(C)C(=O)[C@H](CC(C)C)N(C)C(=O)[C@@H](C)NC(=O)[C@H](C)NC(=O)[C@H](CC(C)C)N(C)C(=O)[C@H](C(C)C)NC(=O)[C@H](CC(C)C)N(C)C(=O)CN(C)C1=O | 82.6% (inactive) | 65% (inactive) | 65.7% (inactive) | 70.7% (inactive) | 80.7% (inactive) | 68.8% (inactive) | 61.9% (inactive) | 58.1% (inactive) | 97.6% (inactive) | 72.8% (inactive) | 73.9% (inactive) | 70% (inactive) | 88.2% (inactive) | 71.5% (inactive) | 80% (inactive) | 71% (inactive) | 69.4% (inactive) | 86.9% (inactive) | 69.4% (inactive) | 60% (inactive) |
| CN1CCN(CCCN2c3ccccc3Sc3ccc(Cl)cc32)CC1 | 82.3% (inactive) and 86.4% (inactive) | 95.7% (inactive) and 95.1% (inactive) | 93.1% (inactive) | 90.4% (inactive) | 93.4% (inactive) and 96.9% (inactive) | 48.1% (inactive) and 29.4% (inactive) | 81.5% (inactive) and 92.9% (inactive) | 73.9% (inactive) and 80.4% (inactive) | 62.8% (inactive) and 72% (inactive) | 26.8% (inactive) | 91% (inactive) and 104% (inactive) | 42.3% (inactive) and 39.7% (inactive) | 91.6% (inactive) | 70.7% (inactive) and 55.1% (inactive) | 47% (inactive) and 63% (inactive) | 82.3% (inactive) and 88.2% (inactive) | 85.7% (inactive) and 82.5% (inactive) | 85.1% (inactive) | -34.7% (active) and 53.2% (inactive) | -53.2% (active) and 63.3% (inactive) |
| CN1CCN(Cc2ccc(NC(=O)c3nc4ccc5[nH]ncc5c4c4c3CCCC4)cc2C(F)(F)F)CC1 | -21.9% (active) | 73.4% (inactive) | 19% (inactive) | -75.9% (active) | -58.6% (active) | -79.9% (active) | -70.7% (active) | -83.1% (active) | -85.4% (active) | -86.8% (active) | -73.1% (active) | -48.4% (active) | -75.7% (active) | -81.2% (active) | -97.1% (active) | -75.7% (active) | -67.7% (active) | -89.3% (active) | -80.3% (active) | -64.1% (active) |
| COc1cc(CO)cc2cc3ccccc3nc12 | 97.3% (inactive) | 79.4% (inactive) | 115% (inactive) | 95.7% (inactive) | 105% (inactive) | 103% (inactive) | 96.8% (inactive) | 104% (inactive) | 97.8% (inactive) | 107% (inactive) | 106% (inactive) | 90.7% (inactive) | 112% (inactive) | 101% (inactive) | 115% (inactive) | 100% (inactive) | 102% (inactive) | 102% (inactive) | 105% (inactive) | 105% (inactive) |
| C/C=C(/C)C(=O)O[C@@H]1CC(C)(C)CC2C34OC(=O)[C@@]21CC[C@@]3(C)[C@]1(C)CCC2C(C)(C)C(=O)CC[C@]2(C)C1C[C@@H]4Cl (stereo not given in full) | 95.4% (inactive) | 86.7% (inactive) | 98.2% (inactive) | 94.5% (inactive) | 97.7% (inactive) | 74.7% (inactive) | 93% (inactive) | 91% (inactive) | 90.4% (inactive) | 98.8% (inactive) | 104% (inactive) | 85.6% (inactive) | 90.8% (inactive) | 93.4% (inactive) | 108% (inactive) | 93% (inactive) | 97.3% (inactive) | 85% (inactive) | 89.8% (inactive) | 93.1% (inactive) |
| Nc1ncnc2c1C(c1ccc([N+](=O)[O-])cc1)c1sc3c(F)cccc3c1O2 (stereo not given) | 86.8% (inactive) | 62.9% (inactive) | 93.6% (inactive) | 116% (inactive) | 89.4% (inactive) | 107% (inactive) | 84.3% (inactive) | 99.9% (inactive) | 103% (inactive) | 109% (inactive) | 93.1% (inactive) | 83.4% (inactive) | 104% (inactive) | 84.4% (inactive) | 101% (inactive) | 98.7% (inactive) | 106% (inactive) | 96% (inactive) | 121% (inactive) | 112% (inactive) |
| CCCO/N=C/c1ccccn1 | 105% (inactive) and 96.6% (inactive) | 99.2% (inactive) and 100% (inactive) | 112% (inactive) | 104% (inactive) and 88.2% (inactive) | 105% (inactive) and 109% (inactive) | 105% (inactive) | 94.8% (inactive) and 87.3% (inactive) | 97.5% (inactive) and 104% (inactive) | 107% (inactive) and 101% (inactive) | 112% (inactive) and 108% (inactive) | 102% (inactive) and 111% (inactive) | 99.5% (inactive) and 103% (inactive) | 110% (inactive) and 105% (inactive) | 103% (inactive) and 111% (inactive) | 112% (inactive) and 122% (inactive) | 96.4% (inactive) and 104% (inactive) | 131% (inactive) and 95.3% (inactive) | 110% (inactive) and 95% (inactive) | 102% (inactive) and 96.8% (inactive) | 105% (inactive) and 103% (inactive) |
| COc1ccc(-c2cc(=O)c3c(O)cc(O)cc3o2)cc1 | 96.3% (inactive) and 100% (inactive) | 106% (inactive) | 109% (inactive) and 103% (inactive) | 113% (inactive) and 114% (inactive) | 104% (inactive) and 97.2% (inactive) | 95.4% (inactive) and 75% (inactive) | 83.2% (inactive) and 77.9% (inactive) | 97.1% (inactive) and 94.8% (inactive) | 107% (inactive) | 101% (inactive) | 103% (inactive) and 97.8% (inactive) | 91.5% (inactive) | 113% (inactive) and 110% (inactive) | 113% (inactive) and 91.4% (inactive) | 121% (inactive) and 116% (inactive) | 98.5% (inactive) and 99.4% (inactive) | 101% (inactive) and 104% (inactive) | 94.5% (inactive) and 105% (inactive) | 127% (inactive) and 126% (inactive) | 118% (inactive) and 122% (inactive) |
